Test results taken from PubChem BioAssay (Tox21).
Results filed as inconclusive are left out. Where a call stands in place of a potency, no number is given. The source made the active and inactive calls. Calls come from the whole dose curve; as a rule, active = well fitted curve in the direction sought with a large enough effect in the repeat runs; inconclusive = weak or mixed curves; inactive = no such curve, though single readings can be large; an effect the other way counts as inactive or inconclusive.

Assays:
[1] = target: Cytochrome P450 2C19 (Homo sapiens) (UniProt P33261); assay: Cytochrome P450 Family 2 Subfamily C Member 19 (CYP2C19) small molecule antagonists: luciferase reporter qHTS assay (AID 1671197); note: nearly all actives have a fitted effect of over 65% in size; for activity change, negative = inhibition: series mostly up to about 120 µM
In short: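 CYP2C19 P450-Glo, 1536-well qHTS. Cpd + enzyme/proluciferin substrate 10 min RT; + NADPH regen, 37C 1 h; stop with luciferin detection reagent, 20 min RT, luminescence (RLU). Pos ctrl ketoconazole.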

[2] = target: Cytochrome P450 2C9 (Homo sapiens) (UniProt P11712); assay: Cytochrome P450 Family 2 Subfamily C Member 9 (CYP2C9) small molecule antagonists: luciferase reporter qHTS assay (AID 1671198); note: nearly all actives have a fitted effect of over 50% in size; for activity change, negative = inhibition: series mostly up to about 120 µM
In short: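 CYP2C9 activity was measured with a P450-Glo proluciferin substrate. Enzyme–substrate mix was held with compound for 10 min at room temperature, then NADPH regeneration solution was added for 1 h at 37C. Luciferin product was read as luminescence.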

[3] = target: Cytochrome P450 1A2 (Homo sapiens) (UniProt P05177); assay: Cytochrome P450 Family 1 Subfamily A Member 2 (CYP1A2) small molecule antagonists: luciferase reporter qHTS assay (AID 1671199); note: nearly all actives have a fitted effect of over 50% in size; for activity change, negative = inhibition: series mostly up to about 120 µM
In short: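 CYP1A2 turnover of a luminogenic substrate was quantified after 1 h with NADPH regeneration at room temperature. Furafylline served as positive control.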

[4] = target: Voltage-gated inwardly rectifying potassium channel KCNH2 (Homo sapiens) (UniProt Q12809); assay: Human Ether-a-go-go-Related Gene (hERG) channel small molecule antagonists: fluorescence cell-based qHTS assay (AID 1671200); note: nearly all actives have a fitted effect of over 50% in size;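 for activity change, negative = inhibition: hERG-expressing U2OS cells given a thallium stimulus after FluxOR II dye loading; series mostly up to about 77 µM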
In short: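 First, 1000 cells per well are seeded and cultured overnight at 37 C. Next, FluxOR II dye is loaded for 1 h at room temperature, protected from light. After 10 more minutes, stimulus is added and fluorescence is read.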

[5] = target: Cytochrome P450 3A4 (Homo sapiens) (UniProt P08684); assay: Cytochrome P450 Family 3 Subfamily A Member 4 (CYP3A4) small molecule antagonists: luciferase reporter qHTS assay (AID 1671201); note: nearly all actives have a fitted effect of over 50% in size; for activity change, negative = inhibition: series mostly up to about 120 µM
In short: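 Enzyme and proluciferin substrate are mixed with test chemicals for 10 min, then NADPH regeneration system drives turnover for 1 h at room temperature. A detection reagent halts the reaction; luminescence after 20 min gives relative activity.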
Potency is the fitted concentration of half-maximal effect.

Sequence of Cytochrome P450 2C9 (Homo sapiens) (P11712 whole entry, looked up): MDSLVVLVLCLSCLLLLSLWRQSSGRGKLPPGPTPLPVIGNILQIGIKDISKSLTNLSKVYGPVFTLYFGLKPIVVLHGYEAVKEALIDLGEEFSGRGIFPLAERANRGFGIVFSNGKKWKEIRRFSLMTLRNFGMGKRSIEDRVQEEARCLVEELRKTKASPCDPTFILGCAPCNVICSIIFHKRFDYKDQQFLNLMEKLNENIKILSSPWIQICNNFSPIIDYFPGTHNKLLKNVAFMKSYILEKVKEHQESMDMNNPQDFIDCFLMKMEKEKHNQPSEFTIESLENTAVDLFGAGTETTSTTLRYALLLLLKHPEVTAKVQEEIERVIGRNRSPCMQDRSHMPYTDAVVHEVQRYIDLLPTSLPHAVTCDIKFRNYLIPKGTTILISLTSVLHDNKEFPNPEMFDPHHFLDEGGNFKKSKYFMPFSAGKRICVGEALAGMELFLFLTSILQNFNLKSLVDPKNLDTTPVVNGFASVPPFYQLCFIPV
Sequence of Cytochrome P450 1A2 (Homo sapiens) (P05177 whole entry, looked up): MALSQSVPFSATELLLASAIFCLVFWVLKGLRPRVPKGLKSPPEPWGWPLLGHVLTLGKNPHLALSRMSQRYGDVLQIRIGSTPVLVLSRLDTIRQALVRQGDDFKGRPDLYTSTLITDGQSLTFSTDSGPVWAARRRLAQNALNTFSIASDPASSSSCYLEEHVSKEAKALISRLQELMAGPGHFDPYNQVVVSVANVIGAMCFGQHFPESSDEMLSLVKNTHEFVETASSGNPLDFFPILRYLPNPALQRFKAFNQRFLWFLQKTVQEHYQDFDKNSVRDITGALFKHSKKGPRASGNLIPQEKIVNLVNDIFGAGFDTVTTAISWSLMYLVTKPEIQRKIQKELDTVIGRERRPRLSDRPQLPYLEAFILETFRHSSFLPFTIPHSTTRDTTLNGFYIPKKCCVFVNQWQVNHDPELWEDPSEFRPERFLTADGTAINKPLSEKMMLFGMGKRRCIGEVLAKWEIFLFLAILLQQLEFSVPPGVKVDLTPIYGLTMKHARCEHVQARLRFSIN
Sequence of Cytochrome P450 2C19 (Homo sapiens) (P33261 whole entry, looked up): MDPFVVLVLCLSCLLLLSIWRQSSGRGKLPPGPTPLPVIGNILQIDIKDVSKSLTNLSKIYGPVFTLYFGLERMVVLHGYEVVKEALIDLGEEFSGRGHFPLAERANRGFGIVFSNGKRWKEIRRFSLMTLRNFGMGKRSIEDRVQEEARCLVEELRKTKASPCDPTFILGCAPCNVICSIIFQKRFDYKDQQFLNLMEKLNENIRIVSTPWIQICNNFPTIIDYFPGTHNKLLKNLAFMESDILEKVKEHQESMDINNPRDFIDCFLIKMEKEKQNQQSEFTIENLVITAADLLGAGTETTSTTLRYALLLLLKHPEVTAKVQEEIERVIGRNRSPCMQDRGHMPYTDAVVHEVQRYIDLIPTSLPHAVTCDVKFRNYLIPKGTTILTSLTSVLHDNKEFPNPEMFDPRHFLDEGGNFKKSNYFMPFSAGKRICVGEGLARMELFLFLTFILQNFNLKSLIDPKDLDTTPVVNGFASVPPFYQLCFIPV
Sequence of Cytochrome P450 3A4 (Homo sapiens) (P08684 whole entry, looked up): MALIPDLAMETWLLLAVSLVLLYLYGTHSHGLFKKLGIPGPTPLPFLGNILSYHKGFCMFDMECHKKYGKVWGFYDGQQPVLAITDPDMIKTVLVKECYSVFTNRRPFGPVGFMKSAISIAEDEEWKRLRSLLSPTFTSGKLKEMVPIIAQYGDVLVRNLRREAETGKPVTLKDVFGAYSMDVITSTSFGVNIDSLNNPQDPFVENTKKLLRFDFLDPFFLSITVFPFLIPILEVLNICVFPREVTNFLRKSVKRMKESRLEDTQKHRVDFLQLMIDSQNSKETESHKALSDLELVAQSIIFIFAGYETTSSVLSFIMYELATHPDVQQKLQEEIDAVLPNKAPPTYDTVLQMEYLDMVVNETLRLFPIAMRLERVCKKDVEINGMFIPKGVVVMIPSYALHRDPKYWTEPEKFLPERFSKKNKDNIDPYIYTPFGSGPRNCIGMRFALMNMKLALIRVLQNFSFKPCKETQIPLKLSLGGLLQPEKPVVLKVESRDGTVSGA
Sequence of Voltage-gated inwardly rectifying potassium channel KCNH2 (Homo sapiens) (Q12809 whole entry, looked up): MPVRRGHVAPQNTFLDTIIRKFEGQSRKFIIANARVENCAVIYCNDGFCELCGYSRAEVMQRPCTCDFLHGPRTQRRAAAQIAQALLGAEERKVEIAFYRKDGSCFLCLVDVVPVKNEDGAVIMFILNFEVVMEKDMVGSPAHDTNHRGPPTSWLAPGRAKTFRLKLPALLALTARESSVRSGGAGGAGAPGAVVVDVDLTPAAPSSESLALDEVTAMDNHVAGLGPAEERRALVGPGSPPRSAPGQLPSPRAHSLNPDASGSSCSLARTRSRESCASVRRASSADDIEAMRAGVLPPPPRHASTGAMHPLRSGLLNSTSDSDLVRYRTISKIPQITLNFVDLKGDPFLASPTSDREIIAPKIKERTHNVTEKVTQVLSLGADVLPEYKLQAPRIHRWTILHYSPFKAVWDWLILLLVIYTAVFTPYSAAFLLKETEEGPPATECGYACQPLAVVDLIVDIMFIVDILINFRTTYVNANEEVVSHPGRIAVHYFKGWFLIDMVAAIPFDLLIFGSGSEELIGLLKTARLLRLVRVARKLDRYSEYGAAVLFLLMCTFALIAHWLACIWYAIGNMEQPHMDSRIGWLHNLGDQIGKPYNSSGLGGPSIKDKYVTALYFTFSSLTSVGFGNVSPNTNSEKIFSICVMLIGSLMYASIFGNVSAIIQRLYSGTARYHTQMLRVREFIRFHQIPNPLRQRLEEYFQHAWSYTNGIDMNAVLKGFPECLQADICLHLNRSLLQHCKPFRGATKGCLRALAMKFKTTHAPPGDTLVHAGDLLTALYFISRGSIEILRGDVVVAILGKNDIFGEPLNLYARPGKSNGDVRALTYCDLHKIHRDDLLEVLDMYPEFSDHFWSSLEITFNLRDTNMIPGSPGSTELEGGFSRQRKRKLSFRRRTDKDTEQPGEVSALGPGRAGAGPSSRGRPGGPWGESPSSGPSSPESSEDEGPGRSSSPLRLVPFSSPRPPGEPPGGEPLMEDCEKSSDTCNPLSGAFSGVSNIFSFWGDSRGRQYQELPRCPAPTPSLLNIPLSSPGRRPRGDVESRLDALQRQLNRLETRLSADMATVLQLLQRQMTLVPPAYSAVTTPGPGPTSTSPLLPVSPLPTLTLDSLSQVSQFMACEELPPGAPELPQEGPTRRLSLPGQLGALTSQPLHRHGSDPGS

How did the Potency [1] turn out when `CCCCC(CC)COC(=O)COc1cc(Cl)c(Cl)cc1Cl` (stereo not drawn) was run?
Its Potency is 7.1 µM (active).

And the Potency [2]?
The Potency was 8.94 µM (active).

And the Potency [3]?
The Potency was 15.9 µM (active).

What about the Potency [4] of the same compound?
Its Potency is “inactive”.

What about the Potency [5] of the same compound?
The Potency was 6.33 µM (active).

How did the Potency [1] turn out when `CC1(C)S[C@@H]2[C@H](NC(=O)C(C(=O)O)c3ccccc3)C(=O)N2[C@H]1C(=O)O` (stereo partly drawn) was run?
The Potency was “inactive”.

And the Potency [2]?
Its Potency is “inactive”.

And the Potency [3]?
The Potency was “inactive”.

What about the Potency [4] of the same compound?
The Potency was “inactive”.

And the Potency [5]?
The Potency was “inactive”.

What does the source list for `CCC(=O)Nc1ccc(O)cc1`?
Potency [1]: inactive; Potency [2]: inactive; Potency [3]: inactive; Potency [4]: inactive; Potency [5]: inactive

Which Potency [1] does the source give for `CCC(=O)c1ccc2c(c1)N(CCCN(C)C)c1ccccc1S2` here?
Its Potency is 11 µM (active).

And the Potency [2]?
The Potency was “inactive”.

What about the Potency [3] of the same compound?
The Potency was 1.82 µM (active).

What about the Potency [4] of the same compound?
Its Potency is 9.52 µM (active).

And the Potency [5]?
The Potency was “inactive”.

What does the source list for `COc1cc2c(cc1N)oc1ccccc12`?
Potency [1]: 4.57 µM (active); Potency [2]: 6.46 µM (active); Potency [3]: 0.513 µM (active); Potency [4]: inactive; Potency [5]: 7.25 µM (active)

Which results are given for `COC(=O)c1ccc(OC)cc1`?
Potency [1]: inactive; Potency [2]: inactive; Potency [3]: 35.6 µM (active); Potency [4]: inactive

`CC(C)c1ccccc1` was tested. Which Potency [1] did it give?
Its Potency is “inactive”.

And the Potency [2]?
Its Potency is “inactive”.

And the Potency [3]?
The Potency was “inactive”.

And the Potency [4]?
The Potency was “inactive”.

And the Potency [5]?
Its Potency is “inactive”.

Which Potency [1] does the source give for `O=C1CCN(c2ccccc2)N1` here?
Its Potency is 80 µM (active).

What about the Potency [2] of the same compound?
Its Potency is 8 µM (active).

What about the Potency [3] of the same compound?
The Potency was 35.7 µM (active).

And the Potency [4]?
The Potency was “inactive”.

What about the Potency [5] of the same compound?
Its Potency is 35.7 µM (active).

`CCN(CC)CCOc1ccc(Cc2ccccc2)cc1` was tested. Which Potency [1] did it give?
Its Potency is 0.55 µM (active).

What about the Potency [2] of the same compound?
The Potency was “inactive”.

And the Potency [3]?
The Potency was “inactive”.

And the Potency [4]?
Its Potency is 7.56 µM (active).

What about the Potency [5] of the same compound?
Its Potency is “inactive”.

For `FC(F)(F)C(Cl)(Cl)Cl`, which Potency [1] is on record?
Its Potency is “inactive”.

What about the Potency [2] of the same compound?
The Potency was “inactive”.

And the Potency [3]?
Its Potency is “inactive”.

What about the Potency [4] of the same compound?
Its Potency is “inactive”.

What about the Potency [5] of the same compound?
The Potency was “inactive”.

`Oc1ccccc1F` was tested. Which Potency [1] did it give?
Its Potency is “inactive”.

What about the Potency [2] of the same compound?
Its Potency is “inactive”.

What about the Potency [3] of the same compound?
Its Potency is 35.5 µM (active).

What about the Potency [4] of the same compound?
The Potency was “inactive”.

And the Potency [5]?
Its Potency is “inactive”.

How did the Potency [1] turn out when `N#CSCC(=O)O` was run?
The Potency was “inactive”.

What about the Potency [2] of the same compound?
Its Potency is “inactive”.

What about the Potency [3] of the same compound?
Its Potency is “inactive”.

What about the Potency [4] of the same compound?
The Potency was “inactive”.

What about the Potency [5] of the same compound?
Its Potency is “inactive”.

Which results are given for `CCOc1ccc(NS(=O)(=O)c2ccc(N)cc2)nn1`?
Potency [1]: 30.9 µM (active); Potency [2]: inactive; Potency [3]: inactive; Potency [4]: inactive; Potency [5]: inactive

How did the Potency [1] turn out when `O=Cc1ccc(F)c(Br)c1` was run?
Its Potency is “inactive”.

What about the Potency [2] of the same compound?
The Potency was “inactive”.

What about the Potency [3] of the same compound?
Its Potency is 35.6 µM (active).

And the Potency [4]?
The Potency was “inactive”.

And the Potency [5]?
Its Potency is “inactive”.

What does the source list for `C1CSCCS1`?
Potency [1]: inactive; Potency [2]: inactive; Potency [3]: inactive; Potency [4]: inactive; Potency [5]: inactive

For `NC(=O)NS(=O)(=O)c1ccc(Cl)cc1`, which Potency [1] is on record?
Its Potency is “inactive”.

What about the Potency [2] of the same compound?
Its Potency is “inactive”.

And the Potency [3]?
Its Potency is “inactive”.

What about the Potency [4] of the same compound?
Its Potency is “inactive”.

How did the Potency [1] turn out when `COc1ccc2nc(NC(=O)Nc3ccccc3)sc2c1` was run?
Its Potency is 21.9 µM (active).

And the Potency [2]?
Its Potency is 15.5 µM (active).

And the Potency [3]?
Its Potency is 12.3 µM (active).

What about the Potency [4] of the same compound?
The Potency was “inactive”.

What about the Potency [5] of the same compound?
Its Potency is “inactive”.

Which results are given for `O=c1[nH]c(=O)n([C@H]2C[C@H](O)[C@@H](CO)O2)cc1C(F)(F)F`?
Potency [1]: inactive; Potency [2]: inactive; Potency [3]: inactive; Potency [4]: inactive; Potency [5]: inactive

What does the source list for `Cc1cn([C@@H]2O[C@H](CO)[C@@H](O)[C@@H]2F)c(=O)[nH]c1=O`?
Potency [1]: inactive; Potency [2]: inactive; Potency [3]: inactive; Potency [4]: inactive; Potency [5]: inactive

Which results are given for `Cc1cc(S(=O)(=O)O)c(N)cc1Cl`?
Potency [1]: 80.5 µM (active); Potency [2]: 28.6 µM (active); Potency [3]: inactive; Potency [4]: inactive; Potency [5]: inactive

With `CC(C)S` as the compound, how does the Potency [1] read?
The Potency was “inactive”.

What about the Potency [2] of the same compound?
The Potency was “inactive”.

What about the Potency [3] of the same compound?
The Potency was “inactive”.

And the Potency [4]?
Its Potency is “inactive”.

What about the Potency [5] of the same compound?
Its Potency is “inactive”.

How did the Potency [1] turn out when `Clc1cccc(-c2cc(Cl)cc(Cl)c2)c1` was run?
Its Potency is 30.6 µM (active).

What about the Potency [2] of the same compound?
The Potency was 38.5 µM (active).

And the Potency [3]?
Its Potency is 21.7 µM (active).

What about the Potency [4] of the same compound?
The Potency was “inactive”.

What about the Potency [5] of the same compound?
Its Potency is “inactive”.

Which results are given for `Cc1cc(NS(=O)(=O)c2ccc(N)cc2)nc(C)n1`?
Potency [1]: inactive; Potency [2]: inactive; Potency [3]: inactive; Potency [4]: inactive; Potency [5]: inactive

Which Potency [1] does the source give for `OCc1ccccc1O` here?
Its Potency is “inactive”.

And the Potency [2]?
The Potency was “inactive”.

What about the Potency [3] of the same compound?
Its Potency is “inactive”.

And the Potency [4]?
The Potency was “inactive”.

And the Potency [5]?
The Potency was “inactive”.

For `CCCCNC(=S)NCCCC`, which Potency [1] is on record?
Its Potency is 79.6 µM (active).

What about the Potency [2] of the same compound?
The Potency was 71 µM (active).

What about the Potency [3] of the same compound?
Its Potency is 44.8 µM (active).

What about the Potency [4] of the same compound?
The Potency was “inactive”.

What about the Potency [5] of the same compound?
The Potency was 31.7 µM (active).

With `CCOc1ccccc1N` as the compound, how does the Potency [1] read?
Its Potency is 22.3 µM (active).

What about the Potency [2] of the same compound?
Its Potency is 31.5 µM (active).

What about the Potency [3] of the same compound?
Its Potency is 19.9 µM (active).

And the Potency [4]?
Its Potency is 21.7 µM (active).

And the Potency [5]?
Its Potency is 15.8 µM (active).

Which Potency [1] does the source give for `O=C(C(Cl)Cl)N1CCOC12CCCCC2` here?
The Potency was 39.9 µM (active).

And the Potency [2]?
The Potency was 63.3 µM (active).

What about the Potency [3] of the same compound?
Its Potency is “inactive”.

And the Potency [4]?
Its Potency is “inactive”.

What about the Potency [5] of the same compound?
The Potency was “inactive”.

What does the source list for `Cc1onc(-c2ccccc2)c1C(=O)Cl`?
Potency [1]: inactive; Potency [2]: inactive; Potency [3]: inactive; Potency [4]: inactive; Potency [5]: inactive

What does the source list for `Cc1c(C(=O)NCCO)[n+](=O)c2ccccc2n1[O-]`?
Potency [1]: inactive; Potency [2]: inactive; Potency [3]: inactive; Potency [4]: inactive; Potency [5]: inactive

How did the activity change, negative = inhibition [1] turn out when `C[C@@H]1CN(c2c(F)c(F)c3c(=O)c(C(=O)O)cn(C4CC4)c3c2F)C[C@H](C)N1` was run?
The activity change, negative = inhibition was 5.04% [at 23.6 µM] (inactive).

And the Potency [2]?
The Potency was “inactive”.

What about the Potency [3] of the same compound?
The Potency was “inactive”.

What about the activity change, negative = inhibition [4] of the same compound?
Its activity change, negative = inhibition is 7.01% [at 15.8 µM] (inactive).

What about the activity change, negative = inhibition [5] of the same compound?
Its activity change, negative = inhibition is 9.32% [at 23.6 µM] (inactive).
